PubChem BioAssay AID1159580 (chemical genetic matrix, 2015)
“And” between values parts separate entries of the source, which are not always exact repeats. Equal entries are not always repeated. In all, about 5,500 compounds went through this assay and about 2,000 (36%) were called active. About 18% were inconclusive and are not listed. Rule as the data show it: active = normalized growth mostly below about 0.91 (no sharp cut-off); inconclusive = no clear call, values can overlap the other calls; inactive = mostly above about 0.92. This is one part of the list.

Assay: chemical genetic growth profiling, strain panel (AID 1159580);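 also: tested at 20 µM; growth read once vehicle control cultures reached saturation at 30 °C; 1 = growth at the plate median or of vehicle wells; lower values mean less growth of the strain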
Conditions: S. cerevisiae deletion strains, growth OD

Measured: normalized growth

C[C@]12C=CC(=O)C=C1CCC1C3C[C@@H](O)[C@](O)(C(=O)CO)[C@@]3(C)C[C@H](O)[C@@]12F (some centres undefined)
inactive: locus YAL021C, strain ccr4, active compounds read low 0.932 | locus YAL026C, strain drs2, active compounds read low 0.992 | locus YAL030W, strain snc1, active compounds read low 0.996 | locus YBL061C, strain skt5, active compounds read low 0.984 | locus YBR009C, strain hhf1, active compounds read low 0.999 | locus YBR021W, strain FUR4, active compounds read low 1.02 | locus YBR023C, strain chs3, active compounds read low 0.961 | locus YBR171W, strain sec66, active compounds read low 0.976 | locus YBR229C, strain ROT2, active compounds read low 1.01 | locus YBR231C, strain swc5, active compounds read low 1.01 | locus YBR279W, strain paf1, active compounds read low 0.973 | locus YCL011C, strain gbp2, active compounds read low 0.974 | locus YCL016C, strain dcc1, active compounds read low 0.958 | locus YCL029C, strain bik1, active compounds read low 0.98 | locus YCL061C, strain MRC1, active compounds read low 0.996 | locus YCL069W, strain vba3, active compounds read low 0.983 | locus YCR088W, strain abp1, active compounds read low 0.985 | locus YDL005C, strain med2, active compounds read low 0.997 | locus YDL035C, strain GPR1, active compounds read low 1.02 | locus YDL040C, strain nat1, active compounds read low 0.992 | locus YDL074C, strain BRE1, active compounds read low 1.04 | locus YDL101C, strain DUN1, active compounds read low 1.02 | locus YDL134C, strain PPH21, active compounds read low 1 | locus YDL185W, strain tfp1, active compounds read low 0.973 | locus YDL192W, strain arf1, active compounds read low 0.984 | locus YDR001C, strain nth1, active compounds read low 0.983 | locus YDR069C, strain doa4, active compounds read low 0.954 | locus YDR101C, strain arx1, active compounds read low 0.971 | locus YDR137W, strain rgp1, active compounds read low 0.965 | locus YDR150W, strain NUM1, active compounds read low 1.02 | locus YDR159W, strain sac3, active compounds read low 0.975 | locus YDR162C, strain NBP2, active compounds read low 1 | locus YDR195W, strain ref2 0.991 | locus YDR297W, strain sur2, active compounds read low 0.994 | locus YDR318W, strain mcm21, active compounds read low 0.985 | locus YDR334W, strain swr1, active compounds read low 0.976 | locus YDR335W, strain msn5, active compounds read low 0.984 | locus YDR388W, active compounds read low 0.982 | locus YDR392W, strain spt3, active compounds read low 0.896 | locus YDR502C, strain sam2, active compounds read low 0.981 | locus YEL003W, strain gim4, active compounds read low 1 | locus YEL037C, strain rad23, active compounds read low 0.987 | locus YEL061C, strain CIN8 (second series), active compounds read low 0.991 | locus YEL061C, strain CIN8, active compounds read low 1.01 | locus YER015W, strain faa2, active compounds read low 0.999 | locus YER016W, strain bim1, active compounds read low 0.942 | locus YER110C, active compounds read low 0.979 | locus YER111C, strain swi4, active compounds read low 0.975 | locus YER155C, strain BEM2 (second series), active compounds read low 0.989 | locus YER155C, strain BEM2, active compounds read low 1.01 | locus YER167W, strain BCK2, active compounds read low 1 | locus YFR010W, strain ubp6, active compounds read low 1 | locus YGL078C, strain dbp3, active compounds read low 0.981 | locus YGL086W, strain mad1, active compounds read low 0.996 | locus YGL167C, strain pmr1, active compounds read low 0.992 | locus YGL173C, strain kem1, active compounds read low 0.98 | locus YGL227W, strain vid30, active compounds read low 0.962 | locus YGL240W, strain doc1, active compounds read low 0.991 | locus YGL248W, strain PDE1, active compounds read low 1.02 | locus YGL253W, strain hxk2, active compounds read low 0.98 | locus YGR135W, strain pre9, active compounds read low 0.99 | locus YGR229C, strain SMI1, active compounds read low 1.01 | locus YGR252W, strain gcn5, active compounds read low 1.01 | locus YHR013C, strain ard1, active compounds read low 0.952 | locus YHR027C, strain rpn1, active compounds read low 0.998 | locus YHR030C, strain SLT2, active compounds read low 1.01 and 0.984 | locus YHR079C, strain IRE1 (second series), active compounds read low 0.973 | locus YHR079C, strain IRE1, active compounds read low 0.991 | locus YHR094C, strain hxt1, active compounds read low 0.984 | locus YHR129C, strain ARP1, active compounds read low 1.02 | locus YHR142W, strain chs7, active compounds read low 0.956 | locus YHR200W, strain rpn10, active compounds read low 0.988 | locus YIL066C, strain RNR3, active compounds read low 1.01 | locus YIL073C, strain SPO22, active compounds read low 0.984 | locus YIL125W, strain kgd1, active compounds read low 0.989 | locus YIR030C, strain dcg1, active compounds read low 0.98 | locus YJL092W, strain hpr5, active compounds read low 0.99 | locus YJL095W, strain BCK1 (second series), active compounds read low 0.995 | locus YJL095W, strain BCK1, active compounds read low 1.03 and 0.985 | locus YJL115W, strain asf1, active compounds read low 0.971 | locus YJL129C, strain trk1, active compounds read low 0.948 | locus YJL134W, strain LCB3, active compounds read low 1.01 | locus YJL154C, strain vps35, active compounds read low 0.967 | locus YJL164C, strain tpk1, active compounds read low 1.01 | locus YJL166W, strain qcr8, active compounds read low 1.01 | locus YJL168C, strain set2, active compounds read low 0.989 | locus YJL187C, strain SWE1 (second series), active compounds read low 1.01 | locus YJL187C, strain SWE1, active compounds read low 0.982 | locus YJR043C, strain POL32, active compounds read low 1.02
